Rows were chosen to be rich in hits. Some 2.6% of all compounds tested hit in one or more screens of this group.
CCT modulator = cytosolic chaperonin activity modulation | purified chaperonin ATPase assay, HTRF ADP detection, 30 min | activity change, % (concentration not given with the values), hits read low | 360,000 compounds, 0.3% hits; in the data active = activity change below about -30%
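First, chaperonin was dispensed at 40 nM or 20 nM final depending on batch activity. Next, compounds were pinned at 76 uM and ATP added at 10 uM. After 30 min at 37 °C, ADP detection reagents ran 30 min at ambient temperature.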
Nrf2 block = inhibitors of Nrf2 signaling. A549 ARE-Fluc reporter, luciferase luminescence, 18-24 h. Potency, µM (top dose mostly 46 µM), hits mostly inhibitors. 360,000 compounds, 2.1% hits. AID 504444; note: nearly all actives have a fitted effect of over 60% in size
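Two sequential reads on A549 ARE_Fluc cells exposed to compound for 18-24 h: a CellTiter-Fluor fluorescence read for viability, then a luciferase luminescence read for Nrf2/ARE activity.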
A549 viability = kills or reduces viability of A549 cells in Nrf2 counter-screen; 390,000 compounds, 0.16% hits; A549 ARE-Fluc cells, CellTiter-Fluor viability, 18-24 h; Potency, µM (top dose mostly 46 µM), usual class: inhibitors
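A549 ARE-Fluc cells in 5% FBS OPTI-MEM, 5000 cells/well, rested 2 h then exposed to compounds in concentration-response for 18-24 h at 37 °C. Viability by CellTiter-Fluor fluorescence (Ex 405/Em 525) after 30 min; luciferase luminescence (BugLite, 15 min, RT) read afterwards.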
Nrf2 ARE act = Nrf2 pathway activation; AREc32 ARE-luciferase reporter (MCF7-derived line), luminescence, 24 h; Potency, µM (highest dose often 46.1 µM), actives largely listed as activators; 410,000 compounds, 0.31% hits; note: nearly all actives have a fitted effect of over 65% in size
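For detection, Steady-Glo was added and plates sat 30 min at RT; before that, AREc32_Fluc cells grown overnight in OPTI-MEM/5% FBS had been treated with 23 nL compound for 24 hr at 37 deg C.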
TCR activator = T cell receptor activation. primary human leukocytes, anti-CD3, IL-2 HTRF, 48 h. Potency, µM (doses to about 9.22 µM), most hits filed as activators. 330,000 tested, under 10 active. AID 504894
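Readout: HTRF IL-2, Eu-cryptate/d2 antibody pair, 320nm excitation, 665nm emission. Stimulus: a-CD3 beads, no co-stimulation. Cells: primary human leukocytes. Exposure: 48 hr with compound.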
A-T KAP1 phos = potential ataxia-telangiectasia treatment. F2112 A-T fibroblasts, KAP-1 phosphorylation AlphaLISA; neocarzinostatin DNA damage 30 min before lysis. 320,000 compounds, 0.19% hits. Potency, µM (highest dose often 57.5 µM), actives largely listed as activators; note: nearly all actives have a fitted effect of over 45% in size
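ATM-like activity read as KAP-1 phosphorylation via AlphaLISA donor/acceptor antibody pairs after lysis and 6 hr at 25C. Cells were ATM-null patient fibroblasts (F2112, hTERT), dosed 60 min, then exposed to the DSB inducer NCS for 30 min.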
Numbers stand for hits; n = inactive; u = inconclusive; x = not tested or not shown; [ ] = another dose, or the depositor's remark. Unless noted, calls come from the whole dose curve; as a rule, active = well fitted curve in the direction sought with a large enough effect; inconclusive = small, poorly fitted or top-dose-only effect, or another doubt; inactive = no such curve, though single readings can be large; an effect the other way counts as inactive or inconclusive.

SMILES	CCT modulator	Nrf2 block	A549 viability	Nrf2 ARE act	TCR activator	A-T KAP1 phos
CCN1CCc2c(sc(NC(=O)Nc3ccc(Cl)c(Cl)c3)c2C(N)=O)C1	n	n	n	n	n	25µM
O=C(NCc1cccs1)C(=O)NCC(c1ccco1)N1CCN(c2ccccc2F)CC1 (stereo not given)	n	21µM	n	n	n	n
CCCc1nnc(NC(=O)CCC(=O)N2CCN(Cc3cc(F)ccc3OC)CC2)s1	n	n	n	n	n	n
Cc1ccc(CNc2cc(-c3nn4c(C)nnc4s3)ccc2C)s1	n	16µM	n	n	n	n
Cc1ccc(NS(=O)(=O)c2ccc3c(c2)CCCC(=O)N3)cc1C	x	u	n	x	x	x
Cc1cc(C)c(S(=O)(=O)Nc2cccc3nsnc23)c(C)c1	n	n	n	n	n	n
C=C(C)C(=O)Oc1ccc(N2C(=O)CCC2=O)cc1	n	n	n	u	n	22µM
COc1ccc(NC(=O)c2oc3ccccc3c2NC(=O)c2cc3ccccc3o2)cc1	x	n	n	n	x	x
O=c1[nH]ncc(N/N=C\c2cccs2)c1Cl	n	n	n	4.47µM	n	n
O/N=C/c1cccc[n+]1CCCCCC[n+]1ccccc1/C=N/O	n	n	n	n	n	n
O=C(Nc1ccccc1)Nc1nc(Nc2cc(F)cc(F)c2)nc(NC2CCCC2)n1	x	n	n	x	x	x
CCc1nnc(NC(=O)CCC(=O)N2CCN(Cc3ccccc3)CC2)s1	-93	n	n	n	n	n
Cn1nc([N+](=O)[O-])c(C(C#N)c2ccccn2)c(Cl)c1=O (stereo not given)	n	12µM	u	u	n	u
COc1ccc(Cn2c(O)c(C=Nc3ccc(C)cc3)c3ccccc3c2=O)cc1	n	9.2µM	u	n	n	n
COc1ccc(NC(=S)Nc2ccc(Oc3ccccc3)cc2)cc1	n	23µM	n	n	n	n
O=C(CCS(=O)(=O)Cc1ccccc1)Nc1ncc([N+](=O)[O-])s1	n	u	n	12.6µM	n	n
C/C(=N\NC(=O)c1nnn(-c2nonc2N)c1-c1ccccc1)c1ccccc1O	n	4.61µM	n	n	n	n
Cc1nn(C)c(Cl)c1S(=O)(=O)N[C@@H](c1ccccc1)[C@]1(C)C[C@H]1[C@@H](C)C(=O)Nc1ccc2ccccc2c1	-70	u	n	n	n	n
CC(=O)Oc1ccc(N2C(=O)CCC2=O)cc1	n	n	n	n	n	n
N[C@@H](Cc1ccccc1)C(=O)N1CCC(C(=O)N[C@@H](CCC(=O)O)C(=O)O)CC1	n	n	u	n	n	n
CS(=O)(=O)Nc1ccc(C2=NN(C(=O)C3CCCCC3)C(c3cccs3)C2)cc1 (stereo not given)	n	23µM	n	n	n	n
O=C(CSc1nnc(-c2ccncc2)o1)Nc1cccc(F)c1	n	n	n	n	n	n
Cc1cc(C)n(C(=O)CNC(=O)c2ccccc2F)n1	n	n	n	n	n	n
O=C(NCC1CCCN(C2Cc3ccccc3C2)C1)c1cccs1 (stereo not given)	n	n	n	n	n	n
CS(=O)(=O)N(CC(O)CON=C1c2ccccc2-c2ccccc21)c1ccc(F)cc1 (stereo not given)	n	8.2µM	n	n	n	x
SMILES	CCT modulator	Nrf2 block	A549 viability	Nrf2 ARE act	TCR activator	A-T KAP1 phos
CCC(=O)N1CCc2cc(Br)cc(S(=O)(=O)CCC(=O)NCCc3ccc(Cl)cc3)c21	x	n[9.27 µM]	n	n	x	x
COc1ccc(CNC(=O)CN2C(=O)C(c3ccccc3)Oc3cccnc32)cc1 (stereo not given)	n	23.1µM	u	n	n	n
Cc1ccc(-n2nc3c(=O)n(CC(=O)NC4CCCCC4)nc(C)c3c2C)cc1	n	n	n	n	n	n
CC1CN(S(=O)(=O)c2cccc(C(=O)Nc3ccc4c(c3)CCC4)c2)CC(C)O1 (stereo not given)	n	23µM	n	n	n	n
CNS(=O)(=O)c1ccc(C(=O)NCC(=O)NCCC(c2ccccc2)c2ccccc2)cc1	n	n	n	n	n	n
O=C(NCC(c1ccco1)N1CCN(c2ccccc2)CC1)C(=O)NC1CCCC1 (stereo not given)	n	n	n	n	x	n
CCN1C(=O)/C(=C2\C=Cc3cc(C)ccc3N2CC)OC1=S	n	n	n	n	n	n
COc1ccc(/C=C(\C#N)C(=O)NCC(c2ccc(F)cc2)N2CCOCC2)cc1 (stereo not given)	n	n	n	n	n	n
O=C(CC(=O)Nc1ccccc1C(F)(F)F)Nc1ccccc1C(F)(F)F	n	n	n	n	n	n
CC1C(c2ccccc2)N(C)C(c2ccccc2)CC1(O)c1ccccc1 (stereo not given)	n	u	u	n	n	10µM
Cc1ccc2nc(-c3ccc(SCC(=O)N4CCc5ccccc54)nc3)[nH]c2c1	-44	n	n	n	n	n
CCN(Cc1ccccc1)C(=O)Cn1c(=O)n(-c2ccc(Cl)c(Cl)c2)c(=O)c2c(C)c(C(=O)N(C)C)sc21	x	x	u	n	x	x
CC(=O)c1ccc(NC(=O)c2ccc(CNc3c(N4CCOCC4)c(=O)c3=O)cc2)cc1	n	n	n	n	n	n
O=C(c1cc2nc(-c3cccs3)cc(C(F)(F)F)n2n1)N1CCCc2ccccc21	n	18µM	n	n	n	n
Cc1onc(-c2ccccc2Cl)c1C(=O)NCc1nc(-c2ccc(C(F)(F)F)cc2)no1	n	26µM	n	n	n	n
Cc1cccc(NC(=O)c2ccc(-n3c(C)nnc3C)cc2)c1	x	x	n	n	x	x
Cc1ccc(S(=O)(=O)NCCCOC(=O)Nc2ccncc2)cc1	n	n	n	n	n	n
CC(=O)Nc1ccc(C(=O)N/N=C/c2cc(Br)cc(Br)c2O)cc1	n	15µM	n	n	n	n
C/C(=N\NC(=S)NCC(C)(C)C)c1cc(F)cc(F)c1O	n	23µM	u	10µM	n	n
CN(CC(=O)Nc1cccc(F)c1)C(=O)c1cccc(S(=O)(=O)N2CCN(Cc3ccccc3)CC2)c1	n	x	x	n	x	x
COc1ccccc1Oc1ccc2c(c1)C(=O)N(c1cccc3ncccc13)C2=O	n	16.4µM	n	n	n	n
Cc1ccc(NC(=O)CC(=O)c2ccc([N+](=O)[O-])cc2)cc1S(=O)(=O)Nc1cccc(Cl)c1	n	16.4µM	u	n	n	n
O=C(/C=C1\NC2(CCCC2)Cc2ccccc21)C(=O)N/N=C/c1ccccc1O	n	15µM	u	n	n	n
CCC(C)c1ccc(C(C)NC(=S)NCc2ccc(F)cc2)cc1 (stereo not given)	n	14.6µM	n	n	n	n
O=c1[nH]ncc(N/N=C\c2ccncc2)c1Cl	n	n	n	n	n	n

Screens (PubChem BioAssay)
